Each structure is given as a SMILES string. A number with no mark means an inactive call. For some of these results: Potency and affinity values are given separately. Activity calls are given as the source filed them. Unless noted, how the calls were made is not given here.

Test [1] in a line: antimalarial activity against Dd2 strain (AID 2302;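 active means growth inhibition above 50% at the single 2 µM test dose, taken to imply half-maximal potency below 2 µM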;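 further: 0% = DMSO untreated growth and 100% = chloroquine plus artemisinin killed control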). The note with it: P. falciparum Dd2 in RBCs, LDH growth readout, 72 h; at 2 µM; active compounds read high.
Test [2] is described as follows: human hepatoma cell viability loss – ATP luminescence, cytotoxicity control for P. falciparum antimalarial project, primary screen (AID 2303;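 active means inhibition above 50%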;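 further: 0% = DMSO wells and 100% = digitonin-killed cells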). Conditions: HepG2 viability, 24-48 h, at 10 µM, active compounds read high.
Test [3] deals with L-lactate dehydrogenase (Plasmodium falciparum (isolate CDC / Honduras)) (UniProt Q27743). Description: PfLDH activity inhibition – cell lysate, 3D7 strain, counter-screen for P. falciparum growth inhibition project (AID 2304).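 Further: 0% = vehicle and 100% = reference inhibitor.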 The note with it: P. falciparum 3D7 crude extract, LDH APAD/NBT absorbance; at 2 µM; active compounds read high.
The nature of test [4]: inhibition of 3D7 malaria parasite growth – strain 3D7 (AID 2306).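 Further: 0% = DMSO wells and 100% = chloroquine plus artemisinin control wells.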 Conditions: P. falciparum 3D7 erythrocytic growth, LDH absorbance, 72 h; at 2 µM; active compounds read high.
In test [5] the target is Calcium-dependent protein kinase 1 (Plasmodium falciparum (isolate 3D7)) (UniProt P62344). In words: PfCDPK1 kinase inhibitors, biochemical, TCAMS library (AID 1159585; cut-off not given, nearly all actives have IC50 up to about 0.98 µM;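 further: inhibitors leave more ATP so luminescence rises with inhibition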). Conditions: recombinant PfCDPK1, Kinase-Glo ATP depletion luminescence.
In test [6] the target is Plasmodium falciparum protein kinase 6 (PK6, PF3D7_1337100) (UniProt Q8IDW1). Description: PfPK6 kinase inhibitors, biochemical, TCAMS library (AID 1159586). The note with it: recombinant PfPK6, Kinase-Glo ATP depletion luminescence. A general note: Kinase-Glo reads ATP consumption through a luciferase reaction.
Test [7] concerns the target Protein kinase 7 (PK7), Plasmodium falciparum 3D7 (PF3D7_0213400) (UniProt Q7YTF7). Description: inhibition of Plasmodium PK7 catalytic activity – biochemical, TCAMS antimalarial set, Kinase-Glo luminescence (AID 1159587). The note with it: recombinant PfPK7, Kinase-Glo ATP depletion luminescence.
For test [8], the target named is Calcium-dependent protein kinase 4 (Plasmodium falciparum (isolate 3D7)) (UniProt Q8IBS5). Description: PfCDPK4 kinase inhibitors, biochemical, TCAMS library (AID 1159588; cut-off not given, nearly all actives have IC50 up to about 0.91 µM). The note with it: recombinant PfCDPK4, Kinase-Glo ATP depletion luminescence.
Calcium-dependent protein kinase 4 (Plasmodium falciparum (isolate 3D7)), sequence (Q8IBS5 whole entry, looked up): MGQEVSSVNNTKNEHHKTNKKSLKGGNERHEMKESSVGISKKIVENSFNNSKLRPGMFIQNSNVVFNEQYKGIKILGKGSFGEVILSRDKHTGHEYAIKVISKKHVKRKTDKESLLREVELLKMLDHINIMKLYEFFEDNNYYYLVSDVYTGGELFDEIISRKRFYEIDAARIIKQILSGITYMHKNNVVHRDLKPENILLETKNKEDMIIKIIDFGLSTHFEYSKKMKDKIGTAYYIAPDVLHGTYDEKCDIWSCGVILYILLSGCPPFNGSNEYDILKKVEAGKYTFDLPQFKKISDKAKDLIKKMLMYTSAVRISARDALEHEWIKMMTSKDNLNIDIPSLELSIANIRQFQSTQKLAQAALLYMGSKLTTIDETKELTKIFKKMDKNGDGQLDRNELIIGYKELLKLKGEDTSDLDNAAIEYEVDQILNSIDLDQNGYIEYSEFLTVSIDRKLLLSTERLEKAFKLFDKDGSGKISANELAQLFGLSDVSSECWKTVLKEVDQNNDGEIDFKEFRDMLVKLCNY

Protein kinase 7 (PK7), Plasmodium falciparum 3D7 (PF3D7_0213400), sequence (Q7YTF7 1-343): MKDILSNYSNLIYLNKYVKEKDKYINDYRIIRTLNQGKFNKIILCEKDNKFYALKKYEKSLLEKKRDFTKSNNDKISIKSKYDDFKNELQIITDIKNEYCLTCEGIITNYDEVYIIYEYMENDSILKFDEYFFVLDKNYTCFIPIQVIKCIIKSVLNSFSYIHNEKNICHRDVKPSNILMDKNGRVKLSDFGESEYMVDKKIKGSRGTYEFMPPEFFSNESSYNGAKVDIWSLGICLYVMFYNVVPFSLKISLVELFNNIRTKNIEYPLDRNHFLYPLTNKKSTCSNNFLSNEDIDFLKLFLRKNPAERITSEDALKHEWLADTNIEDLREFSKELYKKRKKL
L-lactate dehydrogenase (Plasmodium falciparum (isolate CDC / Honduras)), sequence (Q27743 whole entry, looked up): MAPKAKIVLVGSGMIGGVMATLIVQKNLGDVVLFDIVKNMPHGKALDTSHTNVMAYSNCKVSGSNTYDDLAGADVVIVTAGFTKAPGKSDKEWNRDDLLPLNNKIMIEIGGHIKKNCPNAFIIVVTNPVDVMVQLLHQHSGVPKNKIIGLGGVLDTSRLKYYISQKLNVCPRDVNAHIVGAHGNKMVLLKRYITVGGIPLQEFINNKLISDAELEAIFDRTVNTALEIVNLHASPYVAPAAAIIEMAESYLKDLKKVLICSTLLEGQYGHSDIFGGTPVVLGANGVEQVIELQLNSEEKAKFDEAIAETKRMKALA
Calcium-dependent protein kinase 1 (Plasmodium falciparum (isolate 3D7)), sequence (P62344 whole entry, looked up): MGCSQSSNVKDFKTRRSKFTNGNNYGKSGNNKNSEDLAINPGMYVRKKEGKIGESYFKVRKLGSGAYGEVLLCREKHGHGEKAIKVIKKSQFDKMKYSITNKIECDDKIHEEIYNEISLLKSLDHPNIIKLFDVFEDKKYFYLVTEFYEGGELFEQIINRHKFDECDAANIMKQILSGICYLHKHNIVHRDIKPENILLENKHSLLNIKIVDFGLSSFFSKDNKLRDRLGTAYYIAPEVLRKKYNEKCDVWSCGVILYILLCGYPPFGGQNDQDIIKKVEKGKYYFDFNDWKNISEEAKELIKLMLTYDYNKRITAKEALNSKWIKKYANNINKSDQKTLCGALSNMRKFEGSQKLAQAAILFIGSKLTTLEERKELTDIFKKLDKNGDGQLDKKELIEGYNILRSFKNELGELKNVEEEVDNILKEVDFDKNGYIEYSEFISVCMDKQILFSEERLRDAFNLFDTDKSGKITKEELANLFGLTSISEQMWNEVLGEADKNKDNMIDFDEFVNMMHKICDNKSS
Plasmodium falciparum protein kinase 6 (PK6, PF3D7_1337100), sequence (Q8IDW1 1-305): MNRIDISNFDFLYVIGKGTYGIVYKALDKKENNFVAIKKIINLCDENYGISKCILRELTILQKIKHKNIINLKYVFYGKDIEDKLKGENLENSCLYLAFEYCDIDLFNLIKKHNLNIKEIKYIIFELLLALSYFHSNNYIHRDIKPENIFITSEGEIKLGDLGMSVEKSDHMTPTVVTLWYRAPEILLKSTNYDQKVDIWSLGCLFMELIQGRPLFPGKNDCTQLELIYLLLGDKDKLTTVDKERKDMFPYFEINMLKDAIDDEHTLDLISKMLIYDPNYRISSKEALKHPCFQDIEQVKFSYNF

What is called inhibition is the relative decrease from the control value, in per cent. Consider `COc1ccc(C2C(C(=O)Nc3cc(OC)c(OC)c(OC)c3)c3cc(OC)c(OC)cc3C(=O)N2C)cc1` (stereo not given), for which the growth inhibition in test [1] was 100% (active); in test [4], 98% (active). Further, the inhibition in test [2] was 9%; in test [3], 2%. The result in test [5], in test [6], in test [7] and in test [8] was inactive.
In the case of `CN1CCC(NCc2ccc(-c3cccc(S(=O)(=O)NCC4CCCO4)c3)cc2)CC1` (stereo not given), the growth inhibition in test [1] is 0%; in test [4], 90% (active). Besides, the inhibition was 8% in test [2] and -1% in test [3]. For the same compound, the outcome in test [5], in test [6], in test [7] and in test [8] was inactive.
In the case of `Cc1ccc(CN2CCCCC(NC(=O)c3cc4ccccc4s3)C2)cc1` (stereo not given), the growth inhibition in test [1] was 8%; in test [4], 94% (active). The inhibition in test [2] is 9%; in test [3] it was -1%. Further, the outcome in test [5], in test [6], in test [7] and in test [8] was inactive.
Consider `CCCCOc1ccc(C(O)C(CN2CCCCC2)c2ccccc2)cc1` (stereo not given), for which the growth inhibition in test [1] was 84% (active); in test [4] it was 90% (active). Further, the inhibition in test [2] was 7%; in test [3], 3%. Besides, the outcome in test [5], in test [6], in test [7] and in test [8] was inactive.
Take `Oc1ccc2[nH]c(-c3cccc(F)c3)nc2c1CNCc1ccccc1`: the growth inhibition is 55% (active) in test [1] and 92% (active) in test [4]. Further, the inhibition is 29% in test [2] and -2% in test [3]. Besides, the result in test [5], in test [6], in test [7] and in test [8] was inactive.
On to `COc1ccc(NC(=O)Nc2ccc(-c3ccc(-c4nc5ccccc5[nH]4)cc3)cc2)cc1`, for which the values for the growth inhibition in test [1] and in test [4] were 27% and 100% (active), respectively. In addition, the values for the inhibition in test [2] and in test [3] were 22% and 5%, respectively. Further, the outcome in test [5], in test [6], in test [7] and in test [8] was inactive.
Turning to `CC(C)[C@H](NC(=O)c1c(CN2CCC(N3CCCCC3)CC2)c(-c2ccccc2)nc2cc(O)ccc12)c1ccccc1`, the growth inhibition in test [1] was 73% (active); in test [4] it was 100% (active). The results for the inhibition in test [2] and in test [3] were 10% and 4%, respectively. Besides, the result in test [5], in test [6], in test [7] and in test [8] was inactive.
As for `Oc1ccc(CNCCCCCCNCCc2ccc(Cl)cc2)cc1O`, the growth inhibition in test [1] was 7%; in test [4] it was 94% (active). In addition, the inhibition in test [2] and in test [3] was 2% throughout. Further, the outcome in test [5], in test [6], in test [7] and in test [8] was inactive.
With `CCc1cc(CNC2CCN(CCc3c(F)cnc4ccc(OC)nc34)CC2)cc2c1OCCO2`, the values for the growth inhibition in test [1] and in test [4] were 94% (active) and 100% (active), respectively. The inhibition in test [2] is 46%; in test [3] it was 1%. Further, the outcome in test [5], in test [6], in test [7] and in test [8] was inactive.
As to `CCn1cnc2c(Nc3cccc([N+](=O)[O-])c3)nc(N3CCC(N4CCCCC4)CC3)nc21`, the growth inhibition in test [1] was 35%; in test [4], 98% (active). For the same compound, the inhibition in test [2] was 31%; in test [3] it was 3%. The result in test [5], in test [6], in test [7] and in test [8] was inactive.
On to `COc1ccc(C2c3cc(OC)c(OC)cc3C(=NO)C2C)cc1OC` (stereo not given), for which the growth inhibition in test [1] is 6%; in test [4], 90% (active). Moreover, the values for the inhibition in test [2] and in test [3] were 20% and -2%, respectively. Besides, the result in test [5], in test [6], in test [7] and in test [8] was inactive.
As for `COC(=O)C(Cc1ccccc1)NC(=O)NC1CCN(c2ccnc(Nc3ccc(F)cc3)n2)C1` (stereo not given), the growth inhibition in test [1] was 14%; in test [4], 90% (active). Further, the inhibition in test [2] was 0%; in test [3], -3%. Besides, the result in test [5], in test [6], in test [7] and in test [8] was inactive.
For the compound `CCc1ccc(NC(=O)c2ccc(CN3CCCN(Cc4cccc(C)c4)CC3)cc2)cc1`, the growth inhibition in test [1] was -4%; in test [4] it was 80% (active). For the same compound, the results for the inhibition in test [2] and in test [3] were 53% (active) and 1%, respectively. For the same compound, the outcome in test [5], in test [6], in test [7] and in test [8] was inactive.
With `CN(C)C(=O)O[C@@H]1CN[C@H](C#Cc2cc3ncnc(Nc4ccc5c(cnn5Cc5cccc(F)c5)c4)c3s2)C1`, the growth inhibition in test [1] is 68% (active); in test [4] it was 97% (active). Also, the inhibition in test [2] is 0%; in test [3], 7%. The outcome in test [5], in test [6], in test [7] and in test [8] was inactive.
For the compound `O=C(Nc1cccc(-c2ccc(-c3nc4ccccc4[nH]3)cc2)c1)c1ccncc1`, the growth inhibition in test [1] is 58% (active); in test [4], 100% (active). For the same compound, the inhibition in test [2] is 30%; in test [3], -1%. The outcome in test [5], in test [6], in test [7] and in test [8] was inactive.
As to `Cc1ccc(Nc2nccc(NCC(O)c3cccc(C(F)(F)F)c3)n2)cc1` (stereo not given), the growth inhibition in test [1] is 74% (active); in test [4], 99% (active). Besides, the inhibition in test [2] was 19%; in test [3], -6%. Also, the outcome in test [5], in test [6], in test [7] and in test [8] was inactive.
For the compound `CCCc1cc(C(=O)N[C@@H](Cc2ccccc2)[C@H](O)CNC(C)(C)c2cccc(OC)c2)c(F)c(N2CCCC2=O)c1`, the growth inhibition in test [1] and in test [4] was 98% (active) each time. Also, the values for the inhibition in test [2] and in test [3] were 7% and 0%, respectively. Moreover, the result in test [5], in test [6], in test [7] and in test [8] was inactive.
Regarding `Cc1cc(CN2CC[C@H](NC(=O)c3ccc(Cl)c(Cl)c3)C2)ccc1OC1CCN(C)C1` (stereo not given in full), the values for the growth inhibition in test [1] and in test [4] were 24% and 101% (active), respectively. Moreover, the values for the inhibition in test [2] and in test [3] were 71% (active) and -3%, respectively. The outcome in test [5], in test [6], in test [7] and in test [8] was inactive.
As for `O=C(NCCN1CCOCC1)c1ccc(-c2ccc(CNCCCc3ccccc3)cc2)nc1`, the growth inhibition is 10% in test [1] and 97% (active) in test [4]. The inhibition in test [2] was -11%; in test [3] it was -1%. Moreover, the outcome in test [5], in test [6], in test [7] and in test [8] was inactive.
Turning to `CS(=O)(=O)Nc1ccc(-c2ccc3ccnc(N)c3c2)cc1`, the figures for the growth inhibition in test [1] and in test [4] were 75% (active) and 85% (active), respectively. Also, the values for the inhibition in test [2] and in test [3] were 31% and -3%, respectively. Further, the outcome in test [5], in test [6], in test [7] and in test [8] was inactive.
